Assay results: publication PMC7819943, “Rice protein-binding microarrays: a tool to detect cis-acting elements near promoter regions in rice”
Over roughly 68,000 sequences, “fluorescence intensity (a.u.)” has its median near 9,100; the highest 2% begin near 16,000. Only a selection was taken, and the highest values are over-represented in it overall.

Target: OsWRKY34 (Oryza sativa, UniProt Q0JBA9 1-250)
Assay: protein-binding microarray (RPBM); PBS, 2% BSA, 51.3 ng/ul salmon testes DNA, 50 uM zinc acetate, 200 nM TF, 25 C, 1 h; high values mean tight binding
Conditions: protein: recombinant; tags: N-terminal polyhistidine and DsRed monomer fusion (pET32a); label: CyDye5-dUTP incorporated in the synthesized complementary strand; 3' TTTTT single-stranded linker to array surface; dsDNA, one strand shown
Outline: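 Transcription factors were made in E. coli BL21-CodonPlus as N-terminal fusions to a polyhistidine tag and DsRed, then purified on Ni–NTA. After primer extension with Cy5-dUTP and blocking with 2% BSA, a custom Agilent array was exposed for 1 h at 25 °C to 200 nM protein in PBS, 2% BSA, salmon testes DNA and 50 µM zinc acetate. Washed arrays were scanned on an Axon 4000B, and the binding signal is per-feature fluorescence intensity in arbitrary units.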

OsWRKY34, sequence (Q0JBA9 entry or part of it): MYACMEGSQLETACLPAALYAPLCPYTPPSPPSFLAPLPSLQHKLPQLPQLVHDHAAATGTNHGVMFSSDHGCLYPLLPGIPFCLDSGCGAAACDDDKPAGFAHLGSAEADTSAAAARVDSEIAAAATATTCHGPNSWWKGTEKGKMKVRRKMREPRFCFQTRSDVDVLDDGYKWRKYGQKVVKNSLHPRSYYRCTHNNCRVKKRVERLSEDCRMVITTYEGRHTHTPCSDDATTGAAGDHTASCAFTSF

Sequence	binding signal
GTTGGTTGGTTGGTTGGTTGGCTTCTTCTCGGTTTGTTCGCGGAGTCACCTAGTGCAG	25000 fluorescence intensity (a.u.)
CGAGAGAGAGAGGGGAGGGTTTTGGGTTGTGCTTAGGTTTCGGAGTCACCTAGTGCAG	13100 fluorescence intensity (a.u.)
CGGGGCGGCTGGCTTGACGCGTCATCTTCCCCGCGAAAATCGGAGTCACCTAGTGCAG	14000 fluorescence intensity (a.u.)
CTCCATCGCTTCGCTCTTCGCCGGATCTAGCACCGACGGTCGGAGTCACCTAGTGCAG	9000 fluorescence intensity (a.u.)
AAAGGTGGTGGTAGGGGATAGATCCGGGGCGGGCGGCATGCGGAGTCACCTAGTGCAG	23400 fluorescence intensity (a.u.)
CATTGTTTTCTAATATTCGGCCATGGCTTTTGACATTTTACGGAGTCACCTAGTGCAG	8430 fluorescence intensity (a.u.)
GGCGAGGCGAATGTGATGGGCTAAGTTTTGTCGTTGGCAACGGAGTCACCTAGTGCAG	8210 fluorescence intensity (a.u.)
GTGTTCTCATTGTATTGGGTATTCAAATGTTTTGTAATATCGGAGTCACCTAGTGCAG	9730 fluorescence intensity (a.u.)
ACCTTTGCTCACGATCCCAATGGCTTTAATTATGTACCACCGGAGTCACCTAGTGCAG	8830 fluorescence intensity (a.u.)
AATCTAACGGGTGGGTCTCATGTATTGATGAGGAAGAAGACGGAGTCACCTAGTGCAG	20800 fluorescence intensity (a.u.)
AAGCGGGGATTTTATGTGGGCAGTGGGTTTTCTTCTTAAACGGAGTCACCTAGTGCAG	19300 fluorescence intensity (a.u.)
CTTCTACTGCGTCGACTTGGAATTTTGCCGAATCTTTTTTCGGAGTCACCTAGTGCAG	10400 fluorescence intensity (a.u.)
TTGGTTTTGGTTTGGGTGGTTGATGTGTGGGTGGTGGTGGCGGAGTCACCTAGTGCAG	19000 fluorescence intensity (a.u.)
ATCTTTTTACCCAATTCTTGATCACTCTTCTTGGTCGTTCCGGAGTCACCTAGTGCAG	8060 fluorescence intensity (a.u.)
ACGTAGGAAGGTGGAAGCGGTTTCTTGGGGTTTGGATATGCGGAGTCACCTAGTGCAG	11000 fluorescence intensity (a.u.)
GTCTACATGAACCATTCCAAATGACTTTTATAGGATTTCACGGAGTCACCTAGTGCAG	8340 fluorescence intensity (a.u.)
ACGACGAGGTCGCTTTTTTCTTGTTGGGCTGGGCTGGGATCGGAGTCACCTAGTGCAG	21800 fluorescence intensity (a.u.)
GCGCCGACTGCCCGTCCGCCCCGTTGCTGCTGTGCGCACTCGGAGTCACCTAGTGCAG	8290 fluorescence intensity (a.u.)
TATTGACTTTGGTCAAAGTCAAACTGTTTTAAATTTCACTCGGAGTCACCTAGTGCAG	10500 fluorescence intensity (a.u.)
TTCCTTCTTCCTTCTTTTTTTCTCTCTTCTCCTTTTTTTTCGGAGTCACCTAGTGCAG	10300 fluorescence intensity (a.u.)
TCAAACACGTACTAAAAAGTCAACGGTGTCAAACATTTTGCGGAGTCACCTAGTGCAG	15600 fluorescence intensity (a.u.)

Sequence	binding signal
AAACAGGTCACTACTATCCTCCATATATATATATTTTAGACGGAGTCACCTAGTGCAG	9110 fluorescence intensity (a.u.)
GGTGTTTGGTTGGAGGGATTAAAGTGGGGCTAAACTTTAGCGGAGTCACCTAGTGCAG	9950 fluorescence intensity (a.u.)
TGGTGTTTGGTTGGAGGGACTAAAGTAGGGCTAAACTTTACGGAGTCACCTAGTGCAG	8870 fluorescence intensity (a.u.)
CTACACACAAACTTCCAACTTTTCTGTCACATCGTTCCAACGGAGTCACCTAGTGCAG	11900 fluorescence intensity (a.u.)
ACCTGGCTGTGCATGTACTACCCCAATGCATTTCTCTCTCCGGAGTCACCTAGTGCAG	8250 fluorescence intensity (a.u.)
TCAGTCGCTTCCTCTCTTTATTATCACAGATTCACAGTCCCGGAGTCACCTAGTGCAG	8370 fluorescence intensity (a.u.)
ACTGTGATACATTCTACATAATTTATTCATTTATTTGCATCGGAGTCACCTAGTGCAG	8900 fluorescence intensity (a.u.)
AGAAGGAGGAGGAGGAGGAGGAGGAGGAGGGGAGGAGAGCCGGAGTCACCTAGTGCAG	10400 fluorescence intensity (a.u.)
GCGGGTGGGTCTAGAGATTTTTTTTATTTGTTAATTGGATCGGAGTCACCTAGTGCAG	10400 fluorescence intensity (a.u.)
CCTAAATGGTTTTGCTTGGACACTTCTGGTTACCTTGCATCGGAGTCACCTAGTGCAG	11900 fluorescence intensity (a.u.)
CATCTATGACCCATTTTTTTTTATTTGACTGATACCCATCCGGAGTCACCTAGTGCAG	9760 fluorescence intensity (a.u.)
TGCTTGCTTGCTTGGTTTGATTGGTGGAGGTGGGAGGAGTCGGAGTCACCTAGTGCAG	8520 fluorescence intensity (a.u.)
CGCTTTCCTCTGTTTCTCCGCCGCGCTCGTTCGTCGTCTCCGGAGTCACCTAGTGCAG	21400 fluorescence intensity (a.u.)
GGGCGGGTTTGGATTTTTATTTGGTTTTCCTATGGAGTCCCGGAGTCACCTAGTGCAG	17800 fluorescence intensity (a.u.)
TTAGGTCGGGTTTTTCCCGTTTCTCGTTTCTATGGCGATGCGGAGTCACCTAGTGCAG	8750 fluorescence intensity (a.u.)
CTCTCGACCACTTCCATTCCTTCCCGGGCTCGCCGCGCCGCGGAGTCACCTAGTGCAG	9780 fluorescence intensity (a.u.)
CCACGTAGGCGCCACGTCAGCCAAAACCGCTCTTAAAACCCGGAGTCACCTAGTGCAG	8110 fluorescence intensity (a.u.)
AGGGGAGAGGAGGGGAGGCGGCGCGGCGGCGAGGAGGGGACGGAGTCACCTAGTGCAG	10200 fluorescence intensity (a.u.)
TAACGCCGTTTACCTTTTAACAAACGTTTTACCTTTCGTTCGGAGTCACCTAGTGCAG	10400 fluorescence intensity (a.u.)
GGGCCTAGTTTTTCCAGGTAAAGTTGACCAAAAGTCTTCACGGAGTCACCTAGTGCAG	8890 fluorescence intensity (a.u.)
CATCGATCGCACTAGTGTCGCTCTCTGGAAGTAATAGCCTCGGAGTCACCTAGTGCAG	8110 fluorescence intensity (a.u.)
